Substitutions are numbered along the chain they refer to. In all, about 5,800 sequences were measured (“enrichment r”: median about 0.68, highest 2% from about 11 on). The entries come from a sample that favours the highest values as a whole.

To fix the notation:
T1: UNK ZnF1-6 (called full-length) (human, UniProt Q9C0B0 30-357)
T1 sequence: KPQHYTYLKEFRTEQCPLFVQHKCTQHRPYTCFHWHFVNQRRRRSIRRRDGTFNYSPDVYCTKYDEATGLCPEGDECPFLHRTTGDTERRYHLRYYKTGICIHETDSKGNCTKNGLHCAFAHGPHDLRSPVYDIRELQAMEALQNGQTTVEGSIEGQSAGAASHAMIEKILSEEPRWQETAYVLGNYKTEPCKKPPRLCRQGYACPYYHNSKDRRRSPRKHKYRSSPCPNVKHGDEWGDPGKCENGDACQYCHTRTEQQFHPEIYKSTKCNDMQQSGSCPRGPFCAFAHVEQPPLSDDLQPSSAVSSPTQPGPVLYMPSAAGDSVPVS

B1: ENSG00000107863:be:win_4801|CDS|ENSG00000107863|bound_else_gene|NA|bound_elsewhere_windowed (ssRNA)
RNA: GGGAGUUCUACAGUCCGACGAUCUCCAGUCGACUGAGCCCUGAGGUGCAAUCCGUGGCAGAGAGCAAGGGGGACGAGGCAGAUGACGAGAGAAGCGAACUCAUCAGUGAAGGGCGGCCUGUGGAAACCGACAGCGAGAGCGAGCAACAGAGGAUUGAGCAUCA
B2: chr17:41691520:41691533:+|3pUTR|ENSG00000173812|msi1_unk|total|mutant (ssRNA)
RNA: GGGAGUUCUACAGUCCGACGAUCGGAACAAAUCUCAAACUGAUCCAUCAGUCAUGCCGCCCGCUGCCGAGCUUGCAACUUAACCGCAGCAGCUGCCCAAUGCCAUGUGAAGUAACAAACUGGUUUUUGGUUUUUUUUUCCCCUCAACAGAGGAUUGAGCAUCA
B3: chr19:5558166:5561399:-|three_prime_utr|ENSG00000223573|control|control|control (ssRNA)
RNA: GGGAGUUCUACAGUCCGACGAUCCCAGCUGAUGCACACUGCUUCAGACACUCCUGCUGGAGCCCCAGUCCCUGACAAGGACCUAGGACAUUUUUGCUCCUGCCCAGCCUAUCGGGAGGGAGCCUUGAGCCUUUCAGCUCUGCUCAACAGAGGAUUGAGCAUCA
B4: ENSG00000070961:be:win_51|CDS|ENSG00000070961|bound_else_gene|NA|bound_elsewhere_windowed (ssRNA)
RNA: GGGAGUUCUACAGUCCGACGAUCUUUGAAGGAAGCUAAUCAUGAUGGAGACUUUGGAAUUACGCUCGCAGAGCUGCGGGCUCUCAUGGAGCUCAGGUCCACAGAUGCAUUACGAAAAAUACAGGAAAGCUAUGGAGAUGUCUACAACAGAGGAUUGAGCAUCA
B5: chr16:48080881:48083801:-|three_prime_utr|ENSG00000140798|control|control|control (ssRNA)
RNA: GGGAGUUCUACAGUCCGACGAUCUGAGUUUGACAAGCCUGAAGUCCUUGCAGAGAAGCCAGAUUCUGCAUUUGCGAUGUUACUAGCAGCAGAAGUCAGAUUGUAGAGGUCCUGGCGGCUGAUUCUAGAGGAGGAAGAGGCUCUCAACAGAGGAUUGAGCAUCA
B6: chr1:205790044:205790145:-|3pUTR|ENSG00000133065|msi1|FALSE|bound_elsewhere (ssRNA)
RNA: GGGAGUUCUACAGUCCGACGAUCAGAUUCUUCUGCCUCUUUCUCCUUUCCAGACCCCUACUCUGUGCAGUGCUGACCACAGCUAGAGCCACCGCCCCAUUGCUCAACCAGUAUUUAUUUCCCUAAACGACCCUUCCUCACAUUCAACAGAGGAUUGAGCAUCA
B7: chr11:107429260:107429366:-|CDS|ENSG00000152404|unk|FALSE|unique (ssRNA)
RNA: GGGAGUUCUACAGUCCGACGAUCGAGGAAACCCACAUAUUCAGAUAAAGCACAAAAUUGUCAAGAAAGUAGAGAAUCAGACUUAGUAAAAUAUGGUAACAGUUCAAGGGAUAGAUAUGCUACAACAGAUACUGCAAAAAAUAGCAACAGAGGAUUGAGCAUCA
B8: chr7:5606511:5606625:+|3pUTR|ENSG00000075618|msi1_unk|FALSE|overlapping (ssRNA)
RNA: GGGAGUUCUACAGUCCGACGAUCGGGUGUCUUGGUCUUUUAUUUUUUGUAAGUGUCAUUUGUAUAACUCUAAACGCCCAUGAUAGUAGCUUCAAACUGGAAAUAGCGAAAUAAAAUAACUCAGUCUGCAGCCCCAGGCCGGCCCAACAGAGGAUUGAGCAUCA
B9: chr15:38352922:38353023:+|3pUTR|ENSG00000166068|msi1|total|mutant (ssRNA)
RNA: GGGAGUUCUACAGUCCGACGAUCUACAUAUAAAUUUAUUUCUUUUGCAGAGCAUUAUAUUACUGGAUGUUUAAUUUACAAAACCGUUGGGUAAAUGUUCCAACAAACUUUAAAGUACCUUGAAGUCAAAUUGUCUGUUUUUGUCAACAGAGGAUUGAGCAUCA
B10: chr11:62152232:62152344:+|3pUTR|ENSG00000149503|unk|FALSE|unique (ssRNA)
RNA: GGGAGUUCUACAGUCCGACGAUCUGCUCUGUAAAUAGUUGUUUUAAUUUAGCUGAAUGUUAGCAUUUUAGUCUUUGGCAUUUUAGCGUUUGGGAGGUAGAUUAAUAAAGUAUAUUCCUUCAAGCCUGCUGUUGAUACCAUGAACAACAGAGGAUUGAGCAUCA
B11: chr18:9400975:9401076:+|3pUTR|ENSG00000128791|msi1|FALSE|unique (ssRNA)
RNA: GGGAGUUCUACAGUCCGACGAUCUAUAAAAAUAGAUAAUGCUCUUGGACACAUUUUGUAUUAUUCAUGAUCUGAAUAGUAGUUAGUUAAAAGAUCAUUUGUAAUAUUAUGAUCAACUGUUAUAAAUUAAGGUCUUAAUACCUUCAACAGAGGAUUGAGCAUCA
B12: chr3:46835109:46836203:-|three_prime_utr|ENSG00000160808|control|control|control (ssRNA)
RNA: GGGAGUUCUACAGUCCGACGAUCUGAAGGCACAAGCUGUUCCAGUAUAAUAAAGAAAAUAAUUAAAUUAAGAAAAGUUAUACUAGAAAUAAGAUAUAGGUAUGAUUAUUAUUAAUCAUUAGUUUGUAGUAUUACUUUGUUCUACAACAGAGGAUUGAGCAUCA
B13: chr10:104129887:104130138:-|three_prime_utr|ENSG00000197748|control|control|control (ssRNA)
RNA: GGGAGUUCUACAGUCCGACGAUCAAAAAAUCAUUUCAUUUGGGUAAAAUGAUUUCCUUUUCUUUCUUACUGGGAAAUUGAAGUAGCAUGUCCUCUGAGUUGCAUGUUUUAGAUAAAAAAUUGUUUAAUUUUAGCCUUAAUUGUCAACAGAGGAUUGAGCAUCA
B14: chr15:38352922:38353023:+|3pUTR|ENSG00000166068|msi1|FALSE|unique (ssRNA)
RNA: B9 RNA with C83U, C84A

The test deals with T1, UNK ZnF1-6 (called full-length). Kind of test: nsRBNS (natural sequence RNA bind-n-seq); RBNS binding buffer (assumed for nsRBNS): 25 mM Tris pH 7.5, 150 mM KCl, 3 mM MgCl2, 0.01% Triton X-100, 500 ug/ml BSA, 20 U/ml SUPERase-In, 4 C; UNK is unkempt and MSI1 is Musashi-1; names of the RNAs are library labels; protein concentration not given here; high values mean tight binding.
For B1, the binding signal amounted to 0.993 enrichment R.

In turn, B2 returned a binding signal of 0.624 enrichment R.

In turn, B3 gave a binding signal of 0.786 enrichment R.

As to B4, the binding signal is 0.507 enrichment R.

On to B5, for which the binding signal came out at 1.15 enrichment R.

Consider B6, for which the binding signal was 1.07 enrichment R.

In turn, B7 registered a binding signal of 1.66 enrichment R.

B8: the binding signal stood at 1.39 enrichment R.

Turning to B9, the binding signal worked out at 0.824 enrichment R.

In turn, B10 displayed a binding signal of 110 enrichment R.

Molecule B11 showed a binding signal of 2.18 enrichment R.

The molecule B12 yielded a binding signal of 4.03 enrichment R.

B13 gave a binding signal of 13.5 enrichment R.

B14 registered a binding signal of 1.48 enrichment R.

Source of the values: article PMC12136788.
